Assay results reported in PubChem BioAssay AID720517 (National Center for Advancing Translational Sciences (NCATS), 2013).
Inconclusive results are not listed. Where a call stands in place of a potency, no number is given. The source made the active and inactive calls. The call rests on the fitted dose curve; in most records, active means well fitted activation curve with a large enough effect; inconclusive means small, poorly fitted or top-dose-only effect; inactive means flat fitted curve, though single readings scatter.

Assay: qHTS for Inhibitors of Cell Surface uPA Generation: FP59 Counterscreen for Cherry-picked Compounds
Details: FP59 anthrax toxin cytotoxicity counterscreen, cells; series mostly up to 115 µM
Potency means the concentration at half of the fitted maximal effect.

SMILES | Potency
COc1ccc(/C=N/NC(=O)COc2ccc3ccccc3c2)c(C(=O)O)c1OC | inactive
Cc1cccc(C(=O)NCC(=O)OCC(=O)NC2CCCCCCC2)c1 | inactive
Cc1ccc(C(O)(COC(=O)C(C)C)COC(=O)C(C)C)c(O)c1 | inactive
Cc1nc2nc(C)c(NS(=O)(=O)c3ccc(Cl)cc3)c(=O)n2[nH]1 | inactive
CCc1cc(CC)c(/C=N/NC(N)=O)c(CC)c1 | inactive
O=C1[C@H]2[C@@H](c3ccc(F)cc3)N3C(=O)N(c4cccc(F)c4)C(=O)[C@@]3(Cc3ccc(Cl)cc3)[C@H]2C(=O)N1C1CCCCC1 | inactive
N/C(=N/OC(=O)c1ccccc1F)c1nonc1N | inactive
COc1cc(C2/C(=C(\O)c3ccc4c(c3)CC(C)O4)C(=O)C(=O)N2CC2CCCO2)cc(OC)c1OC (centres undefined) | inactive
CCC(C)Sc1nnc(NS(=O)(=O)Cc2ccccc2)s1 (centres undefined) | inactive
CCOc1cc(N2CCOCC2)c(OCC)cc1NC(=O)c1[nH]c(C)c(C(C)=O)c1C | inactive
COc1ccc(-c2cc3nc(-c4ccccc4)cc(N4CCCC(O)C4)n3n2)cc1 (centres undefined) | inactive
Cc1nc2ncccn2c1-c1csc(Nc2ccc(S(N)(=O)=O)cc2)n1 | inactive
c1ccc(C2[C@H]3CN(Cc4cccnc4)[C@H](c4ccccc4)C34CC2(c2ccccc2)C4)cc1 (some centres undefined) | inactive
CC(C)Cn1cnc2c(N)nc3ccccc3c21 | inactive
O=C(CCc1ccccc1)NNC(=O)c1cccc(F)c1 | inactive
CCCS(=O)(=O)c1ccc(COC(=O)Cc2ccc([N+](=O)[O-])cc2)cc1 | inactive
COc1cccc(NC(=O)CSc2nc3ncc(Br)cc3[nH]2)c1 | inactive
CCN1CCCCC(=N/O)/C(=N/O)CCCC1 | inactive
O=C(C[C@H]1C[C@H](C(=O)N2CCOCC2)[C@@]2(CCC3CCCC3)c3[nH]c4cc(-c5ccco5)ccc4c3CCN2C1=O)NCc1cccc(C(F)(F)F)c1 | inactive
COc1ccc2cc(CCNC(=O)c3ccc4c(c3)OCO4)c(=O)[nH]c2c1 | inactive

SMILES | Potency
COc1ccc(NC(=O)CC(C)CC(=O)NCc2ccccc2)c(OC)c1 (centres undefined) | inactive
CN(C(=O)CCn1c(=S)oc2ccccc21)c1ccc(F)cc1 | inactive
Cc1c([N+](=O)[O-])c2ccc(O)cc2n1-c1ccccc1 | inactive
COc1ccccc1N1CCN(C(=O)CCC(=O)N2CCN(c3ccc(F)cc3)CC2)CC1 | inactive
COc1ccc(NS(=O)(=O)c2cc3c(cc2C)NC(=O)CO3)c(OC)c1 | inactive
CSc1nc(-c2ccccc2)nc(C(Cl)Cl)n1 | inactive
O=C(NCCc1ccccc1)C1CCC(=O)N(Cc2cccc(C(F)(F)F)c2)C1 (centres undefined) | inactive
CCOC(=O)C1CCN(S(=O)(=O)c2c[nH]c(=O)[nH]c2=O)CC1 | inactive
COc1cccc(CC(=O)n2nc(N)c3cc4ccc(OC)cc4nc32)c1 | inactive
CCN(CC(=O)NCc1ccc(F)cc1)CC(=O)Nc1ccccc1-c1ccccc1 | inactive
O=S(=O)(NCCc1ccccc1F)c1cccc(S(=O)(=O)N2CCOCC2)c1 | inactive
S=C(Nc1ccccc1Cl)N1CCCC(c2ccccc2)=N1 | 23.3 µM (active)
COc1ccc(C2NC(=O)CCC2[N+](=O)[O-])c(OC)c1OC (centres undefined) | inactive
Cn1cc(SCC(=O)Nc2nccs2)c2ccccc21 | inactive
CS(=O)(=O)c1ccc(Cl)c(NC(=O)COC(=O)CNC(=O)c2cccs2)c1 | inactive
COc1ccc([C@H]2CC(=O)C=C(c3ccc(CNC(=O)OC(C)(C)C)cc3)C2)cc1 | inactive
COc1ccc(-n2nnnc2SCC(=O)Nc2nnc(C)s2)cc1 | inactive
CC1CCCN(C(=O)c2ccc(-c3ccccc3Cl)o2)C1 (centres undefined) | inactive
CCCN1CCN(C(=O)CCCn2c(C)c3cnn(-c4ccccc4)c(=O)c3c2C)CC1 | inactive
